Experimental data: PubChem BioAssay (NCI)
Where “and” joins values, the source holds several entries; their conditions need not be identical. Equal values may be shown once. The panel holds about 83,000 compounds, 20% with a hit somewhere; the sample as a whole holds those more often.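 Growth was measured after 48 h exposure to one concentration of compound in 96-well plates. Values under 10 count as active.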 Calls of active or inactive are those of the source.

system: MDA-MB-468 breast; experiment: NCI-60 one-dose screen, 48 h (100 = growth as untreated, 0 = no growth, -100 = all killed); details: 10 µM unless noted

| Structure (SMILES) | growth |
| --- | --- |
| NC(N)=N/N=C\c1c[nH]c2ccc(Br)cc12 | -6.01% (active) |
| CC(=O)Nc1ccc(C=C2C(=O)NC(=O)NC2=O)cc1 | 115% (inactive) |
| CN(C)[C@@H]1C(=O)C(C(N)=O)=C(O)[C@@]2(O)C(=O)C3=C(O)c4c(O)ccc(Cl)c4[C@@](C)(O)[C@H]3C[C@@H]12 | 105% (inactive) and 101% (inactive) |
| NC1CC2CCCCC2CC1(O)c1ccccc1 (centres undefined) | 98.2% (inactive) |
| C#CC1(O)CCC(C(C)(C)C)CC1 (centres undefined) | 122% (inactive) |
| CC[C@H](C)[C@H](NC(=O)c1ncccn1)C(=O)N(C)[C@H](C[C@@H](OC(C)=O)c1nc(C(=O)N[C@@H](Cc2ccccc2)C[C@H](C)C(=O)OC)cs1)C(C)C | 23% (inactive) |
| Cc1ccccc1O | 103% (inactive) |
| O=c1[nH]c2ccccc2n1C1CCN(CCCC(c2ccc(F)cc2)c2ccc(F)cc2)CC1 | 33% (inactive) |
| CCN(CCO)C(Cc1ccccc1)c1ccccc1 (centres undefined) | 96% (inactive) |
| CN1CCC(c2c[nH]c3ccccc23)C1 (centres undefined) | 116% (inactive) |
| Cc1cc[n+](CCc2ccccc2)cc1 | 61.2% (inactive) and 72.9% (inactive) |
| Clc1ccc(COC(Cn2ccnc2)c2ccc(Cl)cc2Cl)cc1 (centres undefined) | 39.7% (inactive) |
| CNC(=O)Oc1ccc(N(C)C)cc1C(C)C | 74.8% (inactive) |
| CC[C@H](C)[C@H](NC(=O)[C@H]1CCCCN1C)C(=O)N(C)[C@H](C(=O)NC12CC(C(=O)N[C@@H](Cc3ccccc3)C[C@H](C)C(=O)OC)(C1)C2)C(C)C | 116% (inactive) |
